In the library only some 1.7% were active in any assay of this set; here they are far more common.
PTHR1 ag – PTHR1 (human) receptor agonism. HEK293 GP2 PTHR1 cells, GloSensor cAMP luminescence, 1 h. Potency, µM (titrated, usually from 115 µM), actives largely listed as activators. actives 0.075% (n = 410,000); further: nearly all actives have a fitted effect of over 55% in size
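HEK-293-derived GP2 cells expressing PTHR1 and a GloSensor cAMP reporter, 3,000/well, plated overnight, given luciferin plus IBMX (each 0.5 mM as added) for 1 h at 37 °C, then compound for 1 h at 37 °C. Luminescence was read after 15 min at room temperature.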
GLP1R cytotox – cytotoxic in the GLP-1 receptor inverse agonist counter-screen; actives 0.13% (n = 410,000); Potency, µM (highest dose often 38.3 µM), actives largely listed as inhibitors; HEK293 cAMP-luciferase reporter cells, luminescence, 24 h;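 further: loss of luciferase light is scored as toxicity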
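Compound-treated cells are incubated 24 hr at 37 deg C under 5% CO2 after a 12 hour attachment period, then luciferase detection reagent is added and luminescence is measured following 12 min at room temperature; lowered signal indicates toxicity.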
GLP1R inv ag – acts as inverse agonist at human GLP-1 receptor | HEK293 GLP-1R CRE-luciferase, luminescence, 24 h; GLP-1R form is constitutively active | Potency, µM (top dose mostly 38.3 µM), usual class: inhibitors | actives 1.6% (n = 410,000) | AID 624417; further: nearly all actives have a fitted effect of over 55% in size
Target sequence (P43220 whole entry, looked up): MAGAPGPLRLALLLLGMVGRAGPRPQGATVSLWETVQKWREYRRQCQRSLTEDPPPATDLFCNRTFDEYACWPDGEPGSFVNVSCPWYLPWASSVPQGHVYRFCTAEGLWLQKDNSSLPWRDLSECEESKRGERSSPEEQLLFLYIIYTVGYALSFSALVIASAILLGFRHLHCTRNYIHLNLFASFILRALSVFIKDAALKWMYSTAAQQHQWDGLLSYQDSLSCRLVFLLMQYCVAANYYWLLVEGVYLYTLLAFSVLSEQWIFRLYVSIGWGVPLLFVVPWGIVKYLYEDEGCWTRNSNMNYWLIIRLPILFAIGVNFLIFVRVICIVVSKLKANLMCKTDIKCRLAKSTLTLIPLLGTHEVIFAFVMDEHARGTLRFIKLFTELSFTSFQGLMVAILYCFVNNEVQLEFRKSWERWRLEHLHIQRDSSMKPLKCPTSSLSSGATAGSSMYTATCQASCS
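Inverse agonists were sought by their lowering of basal cAMP reporter luciferase output in HEK293 cells stably carrying constitutively active human GLP-1R, after 24 h compound treatment.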
GLP-1R agonist – agonists of human GLP-1 receptor; HEK293 GLP-1R CRE-luciferase, luminescence, 4-6 h; cells express a hypersensitive GLP-1R form; Potency, µM (doses to about 45.6 µM), hits mostly activators; actives 0.007% (n = 380,000); AID 624172
Large screens that a line does not name were inactive; ! = not confirmed by another sample. The call rests on the fitted dose curve; in most records, active means well fitted curve in the direction sought with a large enough effect; inconclusive means small, poorly fitted or top-dose-only effect, or another doubt; inactive means no such curve, though single readings can be large; an effect the other way counts as inactive or inconclusive.

COc1ccc(-c2cc(C#N)nc(N3CCN(C)CC3)n2)cc1	GLP1R inv ag inconclusive
CNC(=S)N/N=C/c1c2ccccc2c(Cl)c2ccccc12	GLP1R cytotox 3.55µM, GLP1R inv ag 7.94µM
O=C(COc1ccc(/C=N/NS(=O)(=O)c2ccccc2)cc1)Nc1cccc(Cl)c1	GLP1R inv ag 10µM
C=C1CCN([C@@H](CC(C)C)C(=O)NCc2ccc(Cl)cc2)S(=O)(=O)c2ccccc21	GLP1R inv ag inconclusive
O[C@@H](CNC[C@H](O)[C@H]1CCc2cc(F)ccc2O1)[C@@H]1CCc2cc(F)ccc2O1	none (no result: PTHR1 ag, GLP1R cytotox, GLP1R inv ag)
CCN(C(=O)c1cnc(N2CCN(c3ncccn3)CC2)c2ccccc12)c1cccc(Cl)c1	GLP1R inv ag 10µM
CCc1ccc(C(O)(CNCc2ccccc2)c2ccccc2)cc1 (stereo unspecified)	GLP1R inv ag 11.2µM
Cc1ccc2oc(C(=O)N(Cc3sccc3C)C3CCS(=O)(=O)C3)c(C)c2c1 (stereo unspecified)	none (no result: GLP-1R agonist)
O=C(COC(=O)c1ccc(Cl)c(S(=O)(=O)N2CCCCC2)c1)NCCc1ccccc1	none
O=C(O)CC/C=C\CC[C@@H]1[C@@H](N2CCCCC2)[C@@H](O)C[C@@H]1OCc1ccc(-c2ccccc2)cc1	none (no result: PTHR1 ag, GLP1R cytotox, GLP1R inv ag)
O=C(Cn1ncn2c(cc3ccccc32)c1=O)NCc1ccc(F)cc1	none (no result: GLP-1R agonist)
Cc1ccccc1NC(=O)c1c([N+](=O)[O-])c(C(C)(C)C)nn1C	GLP1R inv ag inconclusive
O=S(=O)(c1ccc(Cl)cc1)N1CCN(C(=S)Nc2ccc(F)c(Cl)c2)CC1	GLP1R inv ag 8.9µM
COc1ccc(CN(C)C(=O)c2cc(-c3ccccc3)nc3ccc(C)cc23)c(OC)c1	GLP1R cytotox inconclusive, GLP1R inv ag 5.6µM
Cc1ccc(S(=O)(=O)N2C/C=C\CN(S(=O)(=O)c3ccccc3Br)CC2)cc1	GLP1R inv ag 10µM
CCc1ccc(N2C=C(C(=O)OC)C(c3cccc4ccccc34)C(C#N)=C2N)cc1 (stereo unspecified)	GLP1R inv ag 1µM (no result: GLP-1R agonist)
CCCN(CCC)c1nc2ccccc2nc1C(C#N)C(=O)OC(C)COC (stereo unspecified)	GLP1R inv ag 10µM
O=C(Nc1ccncc1)Nc1cccc(Cl)c1	GLP1R inv ag inconclusive
Cc1ccccc1C(=O)N1CCN(C(c2ccccc2)c2ccccc2)CC1	GLP1R inv ag 8.91µM
COc1ccc(-c2cc3ccccc3n2CC(O)CN2CCN(CCO)CC2)cc1 (stereo unspecified)	GLP1R inv ag 10µM
COc1ccccc1N(C)S(=O)(=O)c1ccc(Cl)c(C(=O)N2CCC2)c1	none
CC(=O)Nc1cccc(C(=O)NC2CCCc3c2cnn3-c2ccc(C(C)(C)C)cc2)c1 (stereo unspecified)	GLP1R inv ag inconclusive
CN(C)CCN(Cc1ccccc1)c1ccnc(N(C)C)c1C#N	none
COc1ccc(-c2nnc(SCC(=O)NCCc3ccc(OC)c(OC)c3)nc2-c2ccc(OC)cc2)cc1	none (no result: GLP-1R agonist)
CCOc1ccccc1CNC(=O)c1ccc2nc(CCc3ccccc3)oc2c1	GLP1R inv ag inconclusive (no result: GLP-1R agonist)
Cc1cccc(C)c1NC(=O)CCCSc1nnc(-c2ccc(F)cc2)n1-c1ccccc1	GLP1R inv ag inconclusive
Cc1ccc(-c2nnc(CSc3nnc(COc4ccccc4)n3-c3ccccc3)o2)cc1	GLP1R inv ag 10µM
O=C(Nc1cccc(OC(F)(F)F)c1)C1Cc2c(-c3ccccc3Oc3ccccc3)ccnc2O1 (stereo unspecified)	GLP1R inv ag 13µM
CCOC(=O)N1CCN(S(=O)(=O)c2ccc(C(=O)N(CCCN(C)C)c3nc4ccc(OC)cc4s3)cc2)CC1	GLP1R inv ag inconclusive
CCCCCCC(C)n1[nH]c(=O)c2c(C)cc(C)nc21 (stereo unspecified)	GLP1R inv ag 10µM
O=[N+]([O-])c1ccc(C(c2sc3nc(-c4ccco4)nn3c2O)N2CCN(Cc3ccccc3)CC2)cc1 (stereo unspecified)	none (no result: GLP-1R agonist)
CC1CCN(S(=O)(=O)c2ccc3c(c2)oc(=O)n3CC(=O)N2CCCCC2)CC1	none (no result: GLP-1R agonist)
Cc1cccc(NC(=O)c2ccccc2-c2ccccc2)c1	none
CCOC(=O)c1c(C)n(C)c2ccc(O)c(CN(CC)CC)c12	none
c1ccc2nc(N3CCCC3)c(N3CCCC3)nc2c1	GLP1R inv ag 1.8µM
COC(=O)c1c(NC(=S)NN2CCN(C)CC2)sc2c1CCC(C)C2 (stereo unspecified)	GLP1R cytotox inconclusive, GLP1R inv ag 10µM
CCC(C)(C)c1ccc(OCCCC[n+]2cccc(C)c2)c(C(C)(C)CC)c1	GLP1R inv ag 10µM
CCN1CCN(C(=O)Cn2c(-c3cccs3)cc3cc(Cl)ccc32)CC1	GLP1R inv ag inconclusive (no result: GLP-1R agonist)
CC1=CC(C)(C)NC(=S)N1C(C)c1ccccc1 (stereo unspecified)	GLP1R cytotox 10µM, GLP1R inv ag inconclusive
COc1ccc(OCC(O)Cn2c(=N)n(CCN3CCCCC3)c3ccccc32)cc1 (stereo unspecified)	GLP1R cytotox inconclusive, GLP1R inv ag 10µM!
Cc1cccc(NC(=S)Nc2ccccn2)c1	GLP1R cytotox inconclusive, GLP1R inv ag 11.2µM
CC1CCCN(CCOc2ccc3ccccc3c2Br)C1 (stereo unspecified)	GLP1R cytotox inconclusive, GLP1R inv ag 10µM
O=C(NCCc1ccc(Cl)cc1)c1ccc(CSCc2ccccc2Cl)o1	GLP1R inv ag inconclusive (no result: GLP-1R agonist)
Cc1ccccc1OCC(O)CNCCOc1ccc(C(N)=O)cc1 (stereo unspecified)	none (no result: PTHR1 ag, GLP1R cytotox, GLP1R inv ag)
Cc1cc(C)cc(NC(=O)CSc2nnc(COc3ccccc3Cl)o2)c1	none
CCOc1ccc(NC(=O)c2c(NC(=O)CNCCN3CCOCC3)sc3c2CCC3)cc1	GLP1R cytotox inconclusive, GLP1R inv ag 2.5µM
COC(=O)c1c(NC(=O)Cc2cccs2)sc2c1CCC(C)C2 (stereo unspecified)	none
Cc1cc(Br)cn2c(Cc3ccsc3)c(-c3cccc(Cl)c3)nc12	GLP1R inv ag inconclusive
CCOC(=O)c1ccc(NC(=O)CCCn2c(=O)c3cccn3c3cccnc32)cc1	none (no result: GLP-1R agonist)
Cc1ccc2nc(-c3ccc(N)cc3)sc2c1	GLP1R inv ag 4.5µM
Cc1cc(Nc2cccc(Cl)c2)nc2ccc(NC(=O)c3cccnc3)cc12	GLP1R cytotox inconclusive, GLP1R inv ag inconclusive
CC(C)c1ccc(/C=C/C(=O)NC(=S)Nc2ccc(CN3CCOCC3)cc2)cc1	GLP1R cytotox 10µM, GLP1R inv ag inconclusive
COc1cc(SC)ccc1C(=O)N(CC(=O)Nc1ccccc1Br)Cc1ccco1	GLP1R inv ag 10µM
CC(C)(C)c1ccc(-n2ncc3c2CCCC3NC(=O)c2ccco2)cc1 (stereo unspecified)	GLP1R inv ag 10µM
Cn1c(=N)n(CC(=O)c2ccc(Br)s2)c2ccccc21	GLP1R inv ag inconclusive
Cc1ccsc1CCN1C(=O)N(c2ccccc2)C(=O)C1CC(=O)Nc1ccc(Cl)cc1 (stereo unspecified)	GLP1R inv ag 10µM (no result: GLP-1R agonist)
